Assay results from PubChem BioAssay AID493244 (The Scripps Research Institute Molecular Screening Center, 2011).
Values joined by “and” are separate entries in the source; they are usually repeats but may differ in a detail not shown here. Equal entries are not always repeated. Among all 340,000 compounds or so, about 390 (0.11%) were called active. For the sample, actives were picked, then their nearest neighbours and some compounds at random. A number with no mark means an inactive call.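 How the source made its calls: active means inhibition above the mean inhibition of all tested compounds plus 3 SD (cut at about 17% in these data); inactive means the rest.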

Biological target: Troponin I, cardiac muscle (Homo sapiens) + Troponin T, cardiac muscle (Homo sapiens) + Troponin C, slow skeletal and cardiac muscles (Homo sapiens) (UniProt P19429+P45379+P63316)
Test: cardiac RTF calcium sensitivity inhibitors, primary screen, biochemical, IANBD-TnC fluorescence, EC70 calcium (AID 493244);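 further: assay run at fixed EC70 calcium of 1.6 mM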
Details: IANBD-labeled cardiac RTF, Ca2+ fluorescence; at 7.15 µM; hits give high values

Going from Cc1cc(C)c2nc(SCC(=O)N(C)C3CCS(=O)(=O)C3)cc(C)c2c1 (stereo unspecified) to C/C(=N\NC(=O)COc1ccc(C)cc1[N+](=O)[O-])c1ccc2c(c1)OCCO2, the inhibition rises from -11.7% to -7.39%.

First: Cc1cc2oc(=O)cc(-c3ccccc3)c2c(C)c1-c1ccc(OC(F)(F)F)cc1
Second: Cc1cccc(-c2c(NC(=O)c3ccco3)oc3ccc(Cl)cc3c2=O)c1
The inhibition of the first is higher: -2.33% for the first, -4.74% for the second.

First: CCn1c(SCc2cc(=O)n3ccsc3n2)nc2ccccc21
Second: C=CCn1c(N)cc(=O)nc1SCC(=O)Nc1cccc2ccccc12
The inhibition of the first is higher: -0.11% for the first, -2.98% for the second.

Going from COc1ccc(S(=O)(=O)NCC2CCCN(C(=O)c3occc3C)C2)cc1 (stereo unspecified) to COC(C(=O)Nc1ccc(S(=O)(=O)Nc2ccc(C)c(C)c2)cc1)c1ccccc1 (stereo unspecified), the inhibition rises from -1.36% to -0.7%.

Going from COc1ccc2oc(N)nc2c1 to COc1ccc(C2CC(=O)NC(=O)C2)cc1, the inhibition falls from 1.17% to -0.2%.

Compared with COc1cc(C(=O)Nn2c(O)c(C3=c4ccccc4=NC3=O)sc2=S)ccc1O, COc1cccc(NC(=S)C(C#N)=C2N(C)c3ccccc3N2C)c1 is lower in inhibition: -0.38% for the first, -5.1% for the second.

Compared with COc1cc(OC)c2c(c1)OC(=O)CC2c1cc(OC)c(OC)c(OC)c1 (stereo unspecified), COc1ccc(CCC(=O)Nc2ccc(Cl)c(S(=O)(=O)N3CCOCC3)c2)cc1OC is lower in inhibition: -1.64% for the first, -10.9% for the second.

Compared with NC(=O)C1(N2CCCCC2)CCN(C(=O)c2ccc(C#Cc3ccccc3)o2)CC1, CCOC(=O)c1nnn2c1nc(N1CCN(c3ccccc3)CC1)c1ccccc12 is higher in inhibition: -7.6% for the first, -5.69% for the second.

Compared with N#CC1(Nc2ccc(-c3ccc(Cl)cc3)cc2)CCCC1, CC1CCCCC1NC(=O)COC(=O)Cc1ccc(Br)cc1 (stereo unspecified) is higher in inhibition: -2.12% for the first, -1.84% for the second.

Compared with O=C(COC(=O)c1ccccc1Cl)NC1CCCCCCC1, O=C(COC(=O)c1ccccc1SCC(=O)NC1CCCCC1)NC1CCCCC1 is lower in inhibition: 3.26% for the first, 1.46% for the second.

First: CCCCN(C(=O)CSCc1ccc(C)cc1)c1c(N)n(Cc2ccccc2)c(=O)[nH]c1=O
Second: CCCCn1c(N)c(N(CC(C)C)C(=O)CSc2ccc([N+](=O)[O-])cc2)c(=O)[nH]c1=O
The inhibition of the first is higher: -2.92% for the first, -11.5% for the second.

Going from Cc1nc(-c2ccccc2)sc1-c1nnc(C2CC2)o1 to CCCCSc1nnc2c(n1)OC=Nc1ccccc1-2, the inhibition rises from -8.96% to -2.01%.

Going from O=C(CNC(=O)C12CC3CC(CC(C3)C1)C2)OCC(=O)N1CCCCC1 to CCc1[nH]nc(C(=O)N2CCCC(CO)(Cc3ccc(F)cc3F)C2)c1C (stereo unspecified), the inhibition rises from -10.1% to -5.33%.

Compared with CC1(C)C/C(=N/Nc2ccc([N+](=O)[O-])cc2[N+](=O)[O-])C(C)(C)O1, C/C(=N/NC(=O)c1ccncc1)c1ccc2c(c1)OCO2 is higher in inhibition: -8.69% for the first, -5.5% for the second.

Going from C[N+](C)(C)CCNC(=O)c1cc[n+](Cc2ccccc2)c(/C=N/O)c1 to CC(C)(C)c1ccc(C(=O)NCc2nnc(SCC(=O)N3CCCc4ccccc43)n2-c2ccccc2)cc1, the inhibition falls from 0.25% to -6.84%.

Compared with O=C1Nc2c(Br)cc(Br)cc2C1(O)N1CCOCC1 (stereo unspecified), CCc1nnc(NC(=O)c2cc(S(=O)(=O)N3CCN(CC)CC3)ccc2Cl)s1 is lower in inhibition: -1.44% for the first, -8.17% for the second.

Cc1ccc2c(c1)C1C[N+](C)(CC(=O)c3ccccc3)CCC1N2C(=O)c1ccccc1Cl (stereo unspecified) gave an inhibition of -13.7%.

C=CCNC(=O)COC(=O)c1ccccc1C(=O)N(C)C1CCCCC1 was tested, and the inhibition was 18.3% (active).
For Cc1ccc(C(=O)C[n+]2cc(-c3ccccc3)n3c2CCCCC3)cc1, the inhibition was -12.2% and -7.58%.
C/C(=N\NC(=O)C(N)=O)c1ccc2c(c1)OCCO2 was tested, and the inhibition was 17.1% (active).
